The results in this text go back to PubChem BioAssay.

A short description of experiment [1]: growth inhibition of DIPG glioma cells, dose response, cell-based, SU-DIPG-XVII, MIPE5.0, CellTiter-Glo, qHTS (AID 1347060).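 On AC50: cells exposed to compound for 48 hours before viability readout.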 To be noted: SU-DIPG-XVII viability, CellTiter-Glo ATP luminescence. (In ATP-based viability assays light output follows the ATP content of the culture.)
A short description of experiment [2]: growth inhibition of DIPG glioma cells, dose response, cell-based, SU-DIPG-XIII, MIPE5.0, CellTiter-Glo, qHTS (AID 1347064; cut-off not given, nearly all actives have AC50 up to about 23 µM;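 on AC50: cells exposed to compound for 48 hours before the viability read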). The following applies: SU-DIPG-XIII viability, CellTiter-Glo ATP luminescence.
Experiment [3] is described as follows: viability loss in pontine glioma line – cell-based, SU-DIPG-XXV, MIPE5.0, CellTiter-Glo, qHTS, dose response (AID 1347065).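 Further: cells exposed to compound for 48 hours before ATP readout.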 To be noted: CellTiter-Glo ATP luminescence.
Experiment [4] can be described thus: SU-DIPG-XXV glioma cell viability, MIPE5.0 library, qHTS (AID 1347068; cut-off not given, nearly all actives have IC50 up to about 30 µM;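 on IC50: cells exposed to compound for 48 hours before viability readout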). Background: qHTS replaces the single test concentration by a dilution series.
The nature of experiment [5]: JHH-DIPG-1 glioma cell viability, MIPE5.0 library, CellTiter-Glo luminescence, qHTS (AID 1347067).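 Further: cells exposed to compound for 48 hours before readout.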 The following applies: JHH-DIPG-1 glioma viability, CellTiter-Glo ATP luminescence.
Experiment [6] is described as follows: sensitizers of A549 cells to miR-34 induction, primary screen, imaging, A549 dox-inducible miR-34, nuclei and caspase counts (AID 1347080;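 active means compounds whose cell count with miR-34 switched on is under 0.7 times the count with it off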). The following applies: A549 miR-34 inducible, Hoechst nuclei count, 48 h.
Experiment [7] is described as follows: survival rescue of mitochondrial mutant cells in low glucose, primary screen, MELAS cybrids, Rieske KO mouse fibroblasts, CellTiter-Glo (AID 1508586;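 active means mean z-score across replicates of 1.96 or higher in either the MELAS or the Rieske mutant cell line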;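 further: z relative to plate mean and SD of compound and empty wells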).
Setting [8] is: stronger effect = lower value, cell number ratio, induced over uninduced.
Setting [9] is: measured here: relative caspase fold change +Dox/-Dox.
Where [10] appears, read: measured here: total cells with miR-34 induction, stronger effect = lower value.
Where [11] appears, read: measured here: total cells without miR-34 induction.
Setting [12] is: MELAS cybrid survival, CellTiter-Glo 48 h, stronger effect = higher value.
The mark [13] stands for this setting: Rieske KO mouse fibroblast survival, CellTiter-Glo 72 h.

Inconclusive results are not listed. Activity calls are given as the source filed them. Unless noted, cut-off not given; nearly all actives show AC50 up to about 26 µM.

The term AC50 denotes the concentration at which the activity in the assay is half-maximal. As a reminder, the IC50 is the concentration that gives 50% inhibition.

`N#Cc1ccnc(N2C(=O)CC[C@H]2C(=O)N(c2cncc(F)c2)[C@H](C(=O)NC2CC(F)(F)C2)c2ccccc2Cl)c1`: the molecule was called inactive in experiment [1], in experiment [2], in experiment [3] and in experiment [4].

As to `COc1ncc(-c2ccc3c(Nc4cc(Oc5cc(F)cc(F)c5)cc(C(=O)O)c4)c(S(=O)(=O)NC4CC4)cnc3c2)c(OC)n1`, the outcome in experiment [1], in experiment [2], in experiment [3] and in experiment [4] was inactive.

In the case of `C[C@@H](O)[C@@H]1NC(=O)[C@H](CCCCN)NC(=O)[C@@H](Cc2c[nH]c3ccccc23)NC(=O)[C@H](Cc2ccccc2)NC(=O)[C@@H](NC(=O)[C@H](N)Cc2ccccc2)CSSC[C@@H](C(=O)N[C@H](CO)[C@@H](C)O)NC1=O`, the result in experiment [1], in experiment [2], in experiment [3] and in experiment [5] was inactive. For the same molecule, the fold change in experiment [6] (setting [8]) is 0.862 (inactive); in experiment [6] (setting [9]), 0.995. In addition, the values for the cell count in experiment [6] (setting [10]) and in experiment [6] (setting [11]) were 9290 and 10800, respectively. The z-score in experiment [7] (setting [12]) is 0.396 (inactive); in experiment [7] (setting [13]), -0.498.

As to `Cc1ccc(-n2nc(C(C)(C)C)cc2NC(=O)NCc2cc(F)ccc2Oc2ccc3c(cnn3CCO)c2)cc1`, the values for the AC50 in experiment [1], in experiment [2] and in experiment [3] were 10.5 µM (active), 6.61 µM (active) and 5.25 µM (active), respectively. In experiment [4], the IC50 is 18.6 µM (active).

In the case of `Cc1ccc(Sc2ccccc2N2CCNCC2)c(C)c1`, the AC50 in experiment [1] is 11.8 µM (active); in experiment [2] it was 16.6 µM (active); in experiment [3] it was 10.5 µM (active); in experiment [5], 9.34 µM (active). The fold change was 0.93 (inactive) in experiment [6] (setting [8]) and 0.501 in experiment [6] (setting [9]). In addition, the figures for the cell count in experiment [6] (setting [10]) and in experiment [6] (setting [11]) were 4800 and 5160, respectively. Besides, the figures for the z-score in experiment [7] (setting [12]) and in experiment [7] (setting [13]) were -0.442 (inactive) and -1.42, respectively.

Take `COc1cc2c(cc1OC(C)C)[C@H](c1ccc(Cl)cc1)N(c1ccc(N(C)CC3CCC(N4CCN(C)C(=O)C4)CC3)cc1)C(=O)C2` (some centres undefined): the concentration at half-maximal activity (AC50) in experiment [1] is 26.3 µM (active); in experiment [2], 20.9 µM (active); in experiment [3], 26.3 µM (active). In addition, the IC50 in experiment [4] is 29.5 µM (active).

Regarding `Cc1c(F)ccc(C(=O)Nc2cc([N+](=O)[O-])ccc2N2CCN(C)CC2)c1Cl`, the AC50 in experiment [1] was 26.3 µM (active). In addition, the outcome in experiment [2], in experiment [3] and in experiment [4] was inactive.

For `CC(=NNC(=O)c1cccc(S(=O)(=O)N2CCOCC2)c1)c1cc(Cl)ccc1O`, the half-maximal activity concentration (AC50) in experiment [1] was 8.33 µM (active); in experiment [2] it was 6.61 µM (active); in experiment [3], 5.9 µM (active). Moreover, the call in experiment [4] was inactive.

Regarding `Cc1ccc(S(=O)(=O)Cc2nc(-c3ccc(C(=O)NCc4cccnc4)cc3)oc2C)cc1`, the AC50 is 0.0525 µM (active) in experiment [1], 0.0166 µM (active) in experiment [2], 0.0148 µM (active) in experiment [3] and 0.0209 µM (active) in experiment [5]. Further, the fold change was 0.957 (inactive) in experiment [6] (setting [8]) and 0.598 in experiment [6] (setting [9]). Also, the cell count in experiment [6] (setting [10]) turned out to be 5090; in experiment [6] (setting [11]), 5320. Besides, the z-score in experiment [7] (setting [12]) was -0.778 (inactive); in experiment [7] (setting [13]), -0.8.

For `O=C(c1ccc(NS(=O)(=O)c2cccc3cccnc23)cc1)N1CCN(CC2CC2)CC1`, the call in experiment [1], in experiment [2], in experiment [3] and in experiment [4] was inactive.

Consider `Cc1ncc(NC(=O)c2ccc(CN3CCN(C)CC3)c(C(F)(F)F)c2)cc1Nc1nccc(-c2cccnc2)n1`, for which the values for the AC50 in experiment [1], in experiment [2] and in experiment [3] were 23.5 µM (active), 9.34 µM (active) and 18.6 µM (active), respectively. Besides, the result in experiment [4] was inactive.

For the molecule `Cc1c(F)cccc1NC(=O)Nc1ccc(Cl)c(S(=O)(=O)[C@H]2CCCNC2)c1O`, the molecule was called inactive in experiment [1], in experiment [2], in experiment [3] and in experiment [4].

`CC(=O)N1CCC(Nc2cc(C(=O)NC[C@H](O)CN3CCc4ccccc4C3)ncn2)CC1`: the call in experiment [1], in experiment [2], in experiment [3] and in experiment [4] was inactive.

With `Cc1ccc(Nc2ncc3c(n2)N(C)C(=O)N(c2cc(NC(=O)c4cccc(C(F)(F)F)c4)ccc2C)C3)cn1`, the AC50 is 0.105 µM (active) in experiment [1], 0.0742 µM (active) in experiment [2] and 0.0118 µM (active) in experiment [3]. Also, the IC50 in experiment [4] was 0.0742 µM (active).
